This is part of a sample that, as a whole, favours compounds with a hit. Of some 79,000 tested, about 15% had one in any assay. Cut-off read from the data, not from the text of the source: active = growth inhibition above about 70%; inactive = the rest.
Columns and labels:
[1] = NCI Yeast Anticancer Drug Screen. Data for the rad50 strain (AID 155);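 note: 0% = growth of vehicle-only cultures of the same strain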; conditions: S. cerevisiae rad50 strain growth inhibition; at 50.0 µM; stronger effect = higher value
Outline: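 Cells are treated with compound, grown, and their growth is then scored against vehicle-only cultures of the same repair-deficient yeast strain.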

[2] = NCI Yeast Anticancer Drug Screen. Data for the mec2-1 strain (AID 157); conditions: S. cerevisiae mec2-1 strain, at 50.0 µM, stronger effect = higher value
Outline: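 mec2-1 yeast strain, carrying an alteration in DNA damage repair or cell cycle control, was exposed to compounds; growth inhibition was measured relative to vehicle-treated controls.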

[3] = NCI Yeast Anticancer Drug Screen. Data for the sgs1 mgt1 strain (AID 161);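 note: 0% = growth of cultures given vehicle only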; conditions: S. cerevisiae sgs1 mgt1 strain, at 50.0 µM, stronger effect = higher value
Outline: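 Percent growth inhibition was derived by comparing compound-exposed mutant yeast with vehicle-exposed cultures. The strain carries alterations in DNA damage repair.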

[4] = NCI Yeast Anticancer Drug Screen. Data for the cln2 rad14 strain (AID 165);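 note: 0% = growth equal to vehicle treated cultures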; conditions: S. cerevisiae cln2 rad14 strain, at 50.0 µM, stronger effect = higher value
Outline: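 Yeast carrying cln2 and rad14 alterations (cell cycle control and DNA damage repair) were exposed to compounds. Growth inhibition was measured against vehicle-treated controls.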

[5] = NCI Yeast Anticancer Drug Screen. Data for the bub3 strain (AID 167); conditions: S. cerevisiae bub3 mutant strain, at 50.0 µM, stronger effect = higher value
Outline: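 Part of a panel of yeast mutants defective in DNA damage repair or cell cycle regulation. Each strain is grown with compound, and inhibition is calculated relative to solvent-treated cultures.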

[6] = NCI Yeast Anticancer Drug Screen. Data for the mlh1 rad18 strain (AID 175); conditions: S. cerevisiae mlh1 rad18 strain growth inhibition; at 50.0 µM; stronger effect = higher value
Outline: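 Growth inhibition of the yeast strain was measured after compound exposure and expressed relative to vehicle-treated controls. The strain carries defined defects in DNA damage repair.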

Measured: growth inhibition

O=C1OC(=O)C2C3CCC(O3)C12 (configuration not stated)
inactive: [1] 13.9% | [2] 7.4% | [3] 4.75% | [4] -0.8% | [5] -0.5% | [6] -5%

O=S(=O)(c1ccccc1)N1N=C2c3ccccc3CCC[C@H]2C1c1ccccc1 (some centres not stated)
inactive: [1] 51.1% | [2] -16.4% | [3] -12.7% | [4] -49.7% | [5] 4.85% | [6] 4.85%

c1cc2c3c(cccc3c1)N1C(=N2)Sc2nc3ccccc3nc21
inactive: [1] 3.15% | [2] 13.5% | [3] -9.8% | [4] -5.2% | [5] 13.6% | [6] -3%

Cc1ccc(S(=O)(=O)CCCCS(=O)(=O)c2ccc(C)cc2)cc1
inactive: [1] 1.8% | [2] 4.35% | [3] -7.1% | [4] -62.4% | [5] -27.2% | [6] 2.3%

CC(C(=O)O)/C(=C\c1ccc2c(c1)OCO2)C(=O)O (configuration not stated)
inactive: [1] 8.15% | [2] 11.3% | [3] -12.9% | [4] -7.7% | [5] 12.9% | [6] 16.8%

CC(C)c1cccc(C(C)C)c1NC(=O)C(=O)C(C(=O)c1ccccc1-c1ccccc1)C1OC(=O)c2ccccc21 (configuration not stated)
inactive: [1] 8.2% | [2] 3.8% | [3] 19.6% | [4] -49.2% | [5] -3.05% | [6] 8%

N#Cc1n[nH]n(C2CCCCC2)c1=O
inactive: [1] -29.4% | [2] -12.8% | [3] -13.3% | [4] -0.3% | [5] -20.1% | [6] -14.2%

CC1=CC[C@](C)(O)[C@@]2(C)CC[C@H]3C(=C(C)C)C(=O)C[C@]3(C)C[C@H]12
inactive: [1] 9% | [2] 1.3% | [3] 19.9% | [4] 33.4% | [5] 10.2% | [6] 17.5%

C=C1CC2(C)C(=O)CCCC2OC1=O (configuration not stated)
inactive: [1] 4.05% | [2] -0.85% | [3] 10.1% | [4] -14.9% | [5] 4.8% | [6] 4%

COc1ccc2c(c1)s/c(=N/N)n2CCCS(=O)(=O)O
inactive: [1] 5.5% | [2] -1.75% | [3] 20.9% | [4] 23.1% | [5] 5.4% | [6] 12.2%

O=C(NCCNCCCNC(=O)c1cc(-c2ccccc2)nc2ccccc12)c1cccc(O)c1O
inactive: [1] 8.4% | [2] 22.6% | [3] 33.1% | [4] 22.6% | [5] 49.5% | [6] 44.2%

CC1=Nc2ccccc2N2C1=CC1=C(C(=O)c3cc4ccccc4cc3C1=O)C2C (configuration not stated)
inactive: [1] 16.4% | [2] 6.65% | [3] 5.75% | [4] 24.2% | [5] -5.2% | [6] 24.4%

CC(C)N(CCN1CCCCC1)c1ccccn1
inactive: [1] -0.9% | [2] 18.2% | [3] 7.2% | [4] -75.5% | [5] 10.3% | [6] 14.9%

O=C(Nc1c(Cl)c(Cl)c2c(c1Cl)Cc1cc(Cl)ccc1-2)C(Cl)Cl
inactive: [1] 36.9% | [2] 10.7% | [3] 1.5% | [4] 26.1% | [5] 3.85% | [6] 25.4%

O=C1CC(N2C(=O)C3C4CCC(O4)C3C2=O)C(=O)N1 (configuration not stated)
inactive: [1] 2.45% | [2] 18.2% | [3] 1.3% | [4] -0.6% | [5] 7.95% | [6] 6.45%

COc1c2c(cc3c1[C@@H]1Oc4c(ccc(O)c4CC=C(C)C)[C@@H]1CO3)OC(C)(C)C=C2
inactive: [1] 45.5% | [2] 52.7% | [3] 36.9% | [4] 55.2% | [5] 44.5% | [6] 41.4%

CCN1CCC(CC(c2ccccc2)c2ccccc2)C1 (configuration not stated)
inactive: [1] 19.4% | [2] -6.75% | [3] 34.2% | [4] -4.95% | [5] 10.1% | [6] 7%

CN(C)C1(C(=O)O)c2ccccc2-c2ccccc21
inactive: [1] 9.85% | [2] 10.6% | [3] 21.8% | [4] -3.45% | [5] 16.3% | [6] -3.3%

C=C(C(C)C)C1CC1
inactive: [1] 0.25% | [2] -18.2% | [3] -4.25% | [4] 3.5% | [5] -2.6% | [6] -11.8%

CC(C)(C)c1ccn[nH]1.CC(C)(C)c1ccn[nH]1.[Cl-].[Cl-].[O]=[V][O-]
inactive: [1] 0.9% | [2] -12.4% | [3] 9.65% | [4] -29.2% | [5] -21.8% | [6] -12.8%

COC(=O)CCCCl
inactive: [1] -51% | [2] -56.4% | [3] -38% | [4] 8.25% | [5] -21% | [6] -15.6%

NC(=O)C1(C(N)=O)CC1
inactive: [1] 11.4% | [2] 4.55% | [3] -14.5% | [4] -0.05% | [5] -3.75% | [6] 5.1%

Cc1ccc(NC(=O)C(=O)CC(=O)c2c(C)n([O-])c3ccccc3[n+]2=O)cc1C
inactive: [1] -6.2% | [2] -1.55% | [3] 1.25% | [4] 9.35% | [5] 0.2% | [6] 11.9%

N#Cc1nnc2cc(-c3ccccc3)nn2c1-c1ccco1
inactive: [1] 27.9% | [2] 11.2% | [3] 16.3% | [4] 35.5% | [5] 28.1% | [6] 31.4%

CC(O)C(C)[N+](=O)[O-] (configuration not stated)
inactive: [1] 9.4% | [2] 0.5% | [3] -2.8% | [4] 11.6% | [5] 5.7% | [6] -1.05%

CCCCCc1nc2c(c(=O)n(C)c(=O)n2C)n1C
inactive: [1] 14.2% | [2] -9.35% | [3] -1% | [4] 0% | [5] 6% | [6] 17.6%

CC(=O)OC1CC(c2ccccc2)N(C)C(c2ccccc2)C1 (configuration not stated)
inactive: [1] 6.85% | [2] -8% | [3] 2.55% | [4] -7.9% | [5] -3.15% | [6] 10.6%

Brc1ccc2nc(-c3ccccc3)c3ccccc3c2c1
inactive: [1] -13.7% | [2] -0.45% | [3] -2.35% | [4] -25.4% | [5] 14.8% | [6] -2.65%

COC1OC(C(C)O)C(O)C(O)C1O (configuration not stated)
inactive: [1] 23.6% | [2] 19% | [3] 10.2% | [4] 14.9% | [5] 4.65% | [6] 1.5%

CC1CC2OC(=O)C(C)C2CC2(C)C(OC3OC(CO)C(O)C(O)C3O)OCCC12 (configuration not stated)
inactive: [1] 11.7% | [2] 2.25% | [3] -17.9% | [4] 4.4% | [5] -6.8% | [6] -49.7%

CCOC(=O)C(O)Cc1ccc(N)cc1 (configuration not stated)
inactive: [1] 5.8% | [2] 12.2% | [3] 12.3% | [4] 9.85% | [5] 12.8% | [6] 2.85%

Clc1ccccc1C(CI)c1ccccc1Cl
inactive: [1] 25.6% | [2] 9.75% | [3] 15.2% | [4] 13.4% | [5] -1.2% | [6] 10.1%

O=C(CN1C(=O)c2cccc3c(Br)ccc(c23)C1=O)c1ccc(Cl)cc1
inactive: [1] -14.2% | [2] -12.7% | [3] 5.85% | [4] 5% | [5] 6.8% | [6] 13.6%

O=C(/C=C/c1ccsc1)c1ccsc1
inactive: [1] -38.9% | [2] -51.9% | [3] -22.9% | [4] 3.6% | [5] 9.5% | [6] -3.05%

Cc1cc(Cc2c(F)c(F)c(Cc3cc(C)no3)c(F)c2F)on1
inactive: [1] 8.35% | [2] 5.6% | [3] 8.85% | [4] 1.1% | [5] 0.4% | [6] 18.1%

Cc1ccccc1N=Cc1ccccc1[N+](=O)[O-]
inactive: [1] 17.1% | [2] 9.65% | [3] -1.1% | [4] -22.2% | [5] -0.6% | [6] 8.1%

N=c1c2ncn(C3OC(COP(=O)(O)O)C(O)C3O)c2ncn1O (configuration not stated)
inactive: [1] 12.7% | [2] 0% | [3] -6.6% | [4] -18% | [5] -9.6% | [6] 1.15%

O=C(CC(=O)N(C(=O)c1ccccc1)c1ccc(Cl)cc1)N/N=C\c1ccccc1O
inactive: [1] 1.35% | [2] -5.4% | [3] 5.45% | [4] -1.85% | [5] 19.9% | [6] -15.4%

CCn1c2ccccc2c2c3ncc4cccn4c3ccc21
inactive: [1] 10.8% | [2] -6.95% | [3] 19.4% | [4] 14.4% | [5] 7.95% | [6] 27.8%

c1ccc(COC2NCCN2Cc2ccccc2)cc1 (configuration not stated)
inactive: [1] -29.6% | [2] -20.5% | [3] -10.7% | [4] 6.8% | [5] -55.5% | [6] -7.85%

O=c1nc(NCCc2c[nH]c3ccccc23)ccn1C1OC(CO)C(O)C1O (configuration not stated)
inactive: [1] 19.1% | [2] 4.5% | [3] 2.35% | [4] 15.1% | [5] -1.45% | [6] 7.25%

CCCN(N)CCC
inactive: [1] -8.15% | [2] -16.6% | [3] -7.8% | [4] -45.2% | [5] 0.25% | [6] -1.6%
